From PubChem BioAssay (Tox21)
Inconclusive results are not listed. Activity calls are given as the source filed them. Calls come from the whole dose curve; as a rule, active = well fitted cell-killing curve with a large enough effect in the repeat runs; inconclusive = weak or mixed curves, or effect the other way; inactive = flat fitted curve, though single readings scatter. Non-standard residues stand in square brackets, D forms with d. Residues, ends and D or L forms follow the SMILES beside them. *: point of attachment. Sta = CC(C)C[C@H](N)[C@@H](O)CC(=O)O; Isovaleryl = CC(C)CC(=O)*

Experiment: qHTS assay to identify small molecule agonists of the estrogen receptor beta (ER-beta) signaling pathway - cell viability counter screen (AID 1259380); note: nearly all actives have a fitted effect of over 30% in size
Settings: ER-beta-bla HEK293T viability, CellTiter-Glo luminescence, 16 h; series mostly up to 92.4 µM; activity change, negative = cytotoxicity: at the top concentration
Description: National Center for Advancing Translational Sciences [NCATS]
NIH Chemical Genomics Center [NCGC]
U.S. Environmental Protection Agency [EPA]
National Institutes of Environmental Health Sciences [NIEHS]
National Toxicology Program [NTP]
U.S. Food and Drug Administration [FDA]
Estrogen receptor (ER), a nuclear hormone receptor, plays an important role in development, metabolic homeostasis and reproduction. Two subtypes of ER, ER-alpha and ER-beta, have similar expression patterns with some uniqueness in both types. Endocrine disrupting chemicals (EDCs) and their interactions with steroid hormone receptors like ER causes disruption of normal endocrine function. To identify the compounds that activate ER signaling, an ER beta-UAS-bla GripTite cell line (Life Technologies, Madison, WI, USA) containing a beta-lactamase reporter gene under the control of an UAS response element was used to screen Tox21 10K compound library. The cytotoxicity of the Tox21 compound library against the ER-beta-bla cell line was tested in parallel by measuring the cell viability using CellTiter-Glo assay in the same wells.
Tox21 Assay Protocol Summary:
ER-beta-UAS-bla HEK293T cells were dispensed at 2,000 cells/5 uL of assay medium containing 2% charcoal stripped FBS per well into black wall/clear-bottom 1536-well plates using a Multidrop Combi (ThermoFisher Scientific, Waltham, MA) dispenser. After the assay plates were incubated at a 37C and 5% CO2 for 6 hr, 23 nL of compounds dissolved in DMSO, positive controls or DMSO only was transferred to the assay plate by a Pintool station (Kalypsys, San Diego, CA). The plates were incubated at 37C and 5% CO2 for 16 hr. Then 1 uL of LiveBLAzerTM B/G FRET substrate was added using a BioRAPTR FRD (Flying Reagent Dispenser, Aurora Discovery, San Diego, CA) and then the plates were incubated at room temperature for 2 hours, and fluorescence intensity was measured by an Envision plate reader (PerkinElmer, Shelton, CT). For cell viability readout that measures cytotoxicity, 4 uL/well of CellTiter-Glo reagent was added into the assay plates using a FRD. After 30 min incubation at room temperature, the luminescence intensity in the plates was measured using a ViewLux (PerkinElmer) plate reader.
% is set by controls: 0 for no effect and ±100 for the full control effect.

SMILES	activity change, negative = cytotoxicity
CCN1CCN(C(=O)N[C@@H](C(=O)N[C@@H]2C(=O)N3C(C(=O)O)=C(CSc4nnnn4C)CS[C@H]23)c2ccc(O)cc2)C(=O)C1=O	-3.66% [at 42.5 µM] (inactive)
CC1(C)CC(N)CC(C)(C)N1	9.97% (inactive)
CCCCC(O)/C=C(C)/C=C/C=C/C(=O)N1CCCC1=O (stereo not given)	1.67% [at 42.5 µM] (inactive)
O=C(O)COc1ccc2ccccc2c1	1.29% (inactive)
CCCCCCCCCCCC(C)=O	2.58% (inactive)
O=C(O)/C=C(\CC(=O)O)C(=O)O	4.44% [at 42.5 µM] (inactive)
COc1cc(NS(=O)(=O)c2ccc(N)cc2)ncn1	10.6% [at 42.5 µM] (inactive)
CCCCC(CC)COC(=O)CC#N (stereo not given)	-1.33% (inactive)
C=CCON/C(CCC)=C1\C(=O)CC(C)(C)C(C(=O)OC)=C1O	4.95% (inactive)
CC/C=C\CCOC(=O)c1ccccc1	1.51% (inactive)
NNC(=O)OCc1ccccc1	-0.531% (inactive)
CC[C@@]1(c2ccccc2)NC(=O)N(C)C1=O	2.19% [at 42.5 µM] (inactive)
O=C(CCBr)N1CCN(C(=O)CCBr)CC1	-0.669% [at 42.5 µM] (inactive)
CN(C)CCCN(C)C	5.46% [at 8.39 µM] (inactive)
CC(C)(C)c1ccc(C(=O)CCCCl)cc1	-0.404% [at 42.5 µM] (inactive)
C[C@@H](CN1CC(=O)NC(=O)C1)N1CC(=O)NC(=O)C1	12.8% [at 42.5 µM] (inactive)
CC(C)(C)C(=O)NCCCC(=O)O	3.22% [at 42.5 µM] (inactive)
CCCCCCCCCCCCCCCC(=O)OC	4.05% [at 19 µM] (inactive)
CC12CCCC=C1C(=O)OC2=O (stereo not given)	10.3% (inactive)
C[C@@H]1NC(=O)[C@@H](N)CNC(=O)[C@H](C2CCNC(N)=N2)NC(=O)/C(=C/NC(N)=O)NC(=O)[C@H](CNC(=O)C[C@@H](N)CCCN)NC1=O (stereo not given in full)	11.9% [at 0.349 µM] (inactive)

SMILES	activity change, negative = cytotoxicity
C=CCCCCCCCCOC(C)=O	0.318% (inactive)
CC(C)CC(O)Cc1ccccc1 (stereo not given)	3.26% (inactive)
CC(C)C(=O)Nc1cccc(C2CN3CCSC3=N2)c1 (stereo not given)	-0.843% [at 42.5 µM] (inactive)
Cc1nc2ccc(Cl)cc2[nH]1	7.2% (inactive)
C=CCCCCCCCCCCCCCC	1.12% [at 19 µM] (inactive)
NS(=O)(=O)c1cc2c(cc1C(F)(F)F)NCNS2(=O)=O	10.3% [at 42.5 µM] (inactive)
COCc1nnc(-c2ccc[n+]([O-])c2)n1-c1c(Cl)c(Cl)cc2[nH]c(=O)c(=O)[nH]c12	8.62% (inactive)
C[n+]1ccccc1/C=N/O	4.56% [at 42.5 µM] (inactive)
OCCC(F)(F)C(F)(F)C(F)(F)C(F)(F)C(F)(F)C(F)(F)F	-2.08% (inactive)
CC(C)(C)OC=O	0.791% (inactive)
Cc1ccc2cccnc2c1	-0.588% (inactive)
CC(C)CC(=O)N[C@H](C(=O)N[C@H](C(=O)N[C@@H](CC(C)C)[C@@H](O)CC(=O)N[C@@H](C)C(=O)N[C@@H](CC(C)C)[C@@H](O)CC(=O)O)C(C)C)C(C)C (Isovaleryl-VV[Sta]A[Sta]-OH)	0% [at 42.5 µM] (inactive)
CCCC(=O)OC	2.12% (inactive)
CCCC(C)C(O)CC (stereo not given)	5.44% (inactive)
C/C(Cl)=C/CCl	-0.682% (inactive)
C/C=C(\C)C=O	-4.57% (inactive)
CCCCCCCCCCCCCCCC/C=C/C1CC(=O)OC1=O (stereo not given)	-1.65% [at 42.5 µM] (inactive)
N#Cc1ccccc1C#N	5.54% (inactive)
NNC(=O)CCCCC(=O)NN	-0.654% (inactive)
CSC(=O)c1cccc2nnsc12	0.197% (inactive)
